In the supplement of paper PMC6411743:
± gives the standard deviation of the averaged measurements. Of roughly 6,500 targets only a part is listed; those with the largest changes were picked by preference.

Compound: Nc1ncnc2c1ncn2[C@@H]1O[C@H](COP(=O)(O)OP(=O)(O)OP(=O)(O)O)[C@@H](O)[C@H]1O [adenosine triphosphate]
Assay: NP40-soluble protein abundance relative to vehicle (solubility fold change) (ratio); higher = more soluble protein in presence of ATP
Method in brief: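 Across three independent experiments, values are fold changes against the detergent-processed vehicle for each replicate, based on vsn-normalised intensities. The samples were Jurkat crude lysate treated with eight concentrations (0.1 to 10 mM) for 10 min at room temperature and then 3 min at 37 °C. Lysate was solubilised with 0.8% NP40 and benzonase, ultracentrifuged, and the supernatant analysed by TMT-labelled LC-MS/MS.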

UniProt P05166, sequence (P05166 whole entry, one chain of several): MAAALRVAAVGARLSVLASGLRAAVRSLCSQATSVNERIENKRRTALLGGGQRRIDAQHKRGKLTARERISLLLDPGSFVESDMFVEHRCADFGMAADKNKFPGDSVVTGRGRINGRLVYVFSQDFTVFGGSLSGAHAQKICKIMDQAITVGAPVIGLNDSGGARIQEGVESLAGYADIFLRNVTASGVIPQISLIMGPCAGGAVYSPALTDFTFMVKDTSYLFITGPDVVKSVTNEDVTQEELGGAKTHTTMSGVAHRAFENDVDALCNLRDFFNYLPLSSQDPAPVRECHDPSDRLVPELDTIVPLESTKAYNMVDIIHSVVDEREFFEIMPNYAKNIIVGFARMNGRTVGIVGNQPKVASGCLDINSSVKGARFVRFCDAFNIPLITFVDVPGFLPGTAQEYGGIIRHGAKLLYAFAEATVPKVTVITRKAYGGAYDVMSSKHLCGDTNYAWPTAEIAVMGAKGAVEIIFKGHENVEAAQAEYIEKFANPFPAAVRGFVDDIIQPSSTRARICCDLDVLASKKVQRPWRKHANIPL
UniProt P56556, sequence (P56556 whole entry, one chain of several): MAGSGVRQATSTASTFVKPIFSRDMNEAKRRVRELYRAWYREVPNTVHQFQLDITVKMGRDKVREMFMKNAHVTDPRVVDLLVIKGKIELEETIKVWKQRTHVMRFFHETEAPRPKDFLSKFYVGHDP
UniProt Q8NEM7, sequence (Q8NEM7 whole entry, one chain of several): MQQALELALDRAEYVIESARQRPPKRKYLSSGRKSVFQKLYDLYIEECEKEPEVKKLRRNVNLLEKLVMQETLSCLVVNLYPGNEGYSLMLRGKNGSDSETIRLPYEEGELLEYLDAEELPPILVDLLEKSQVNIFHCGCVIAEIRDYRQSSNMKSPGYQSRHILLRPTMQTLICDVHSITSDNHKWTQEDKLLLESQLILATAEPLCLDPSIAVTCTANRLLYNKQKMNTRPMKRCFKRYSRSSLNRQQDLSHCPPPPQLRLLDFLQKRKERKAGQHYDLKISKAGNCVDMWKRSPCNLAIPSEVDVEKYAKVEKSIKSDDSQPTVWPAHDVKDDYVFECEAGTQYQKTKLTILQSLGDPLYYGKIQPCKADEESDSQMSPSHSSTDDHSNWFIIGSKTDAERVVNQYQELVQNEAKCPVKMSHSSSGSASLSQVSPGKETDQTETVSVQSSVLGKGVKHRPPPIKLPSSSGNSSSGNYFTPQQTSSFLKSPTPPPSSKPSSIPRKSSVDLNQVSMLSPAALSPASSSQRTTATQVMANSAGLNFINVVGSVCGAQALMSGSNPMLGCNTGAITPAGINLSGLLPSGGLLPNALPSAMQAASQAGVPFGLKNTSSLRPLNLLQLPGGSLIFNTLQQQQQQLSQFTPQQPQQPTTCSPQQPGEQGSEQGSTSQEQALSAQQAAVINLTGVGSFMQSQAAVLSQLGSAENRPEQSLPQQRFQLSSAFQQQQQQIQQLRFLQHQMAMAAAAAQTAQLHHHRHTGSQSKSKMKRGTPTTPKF
UniProt Q96DM3, sequence (Q96DM3 whole entry, one chain of several): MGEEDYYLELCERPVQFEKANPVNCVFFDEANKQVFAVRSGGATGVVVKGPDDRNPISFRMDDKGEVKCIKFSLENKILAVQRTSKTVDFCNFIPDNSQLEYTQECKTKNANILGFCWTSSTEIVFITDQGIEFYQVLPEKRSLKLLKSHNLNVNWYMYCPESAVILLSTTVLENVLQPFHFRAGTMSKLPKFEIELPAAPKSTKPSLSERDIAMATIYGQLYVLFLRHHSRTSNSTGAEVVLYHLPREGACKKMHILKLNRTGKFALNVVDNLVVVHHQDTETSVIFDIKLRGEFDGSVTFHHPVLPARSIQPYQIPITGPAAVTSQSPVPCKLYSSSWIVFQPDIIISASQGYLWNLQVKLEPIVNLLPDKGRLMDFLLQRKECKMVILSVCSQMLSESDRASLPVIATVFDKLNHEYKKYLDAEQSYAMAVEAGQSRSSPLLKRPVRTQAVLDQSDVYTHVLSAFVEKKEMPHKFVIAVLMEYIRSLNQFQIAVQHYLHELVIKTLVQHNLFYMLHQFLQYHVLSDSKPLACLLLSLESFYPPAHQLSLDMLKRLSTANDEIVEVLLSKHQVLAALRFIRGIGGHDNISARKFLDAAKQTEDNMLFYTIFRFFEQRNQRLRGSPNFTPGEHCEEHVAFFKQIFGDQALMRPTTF
UniProt O43809, sequence (O43809 whole entry): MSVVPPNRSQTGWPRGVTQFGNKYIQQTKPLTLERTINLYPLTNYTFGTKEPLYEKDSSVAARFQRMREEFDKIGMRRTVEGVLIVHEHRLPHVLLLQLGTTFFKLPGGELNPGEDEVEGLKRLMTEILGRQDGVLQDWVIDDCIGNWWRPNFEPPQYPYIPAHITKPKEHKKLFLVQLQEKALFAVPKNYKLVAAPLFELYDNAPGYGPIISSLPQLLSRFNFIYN
UniProt P08575, sequence (P08575 whole entry, one chain of several): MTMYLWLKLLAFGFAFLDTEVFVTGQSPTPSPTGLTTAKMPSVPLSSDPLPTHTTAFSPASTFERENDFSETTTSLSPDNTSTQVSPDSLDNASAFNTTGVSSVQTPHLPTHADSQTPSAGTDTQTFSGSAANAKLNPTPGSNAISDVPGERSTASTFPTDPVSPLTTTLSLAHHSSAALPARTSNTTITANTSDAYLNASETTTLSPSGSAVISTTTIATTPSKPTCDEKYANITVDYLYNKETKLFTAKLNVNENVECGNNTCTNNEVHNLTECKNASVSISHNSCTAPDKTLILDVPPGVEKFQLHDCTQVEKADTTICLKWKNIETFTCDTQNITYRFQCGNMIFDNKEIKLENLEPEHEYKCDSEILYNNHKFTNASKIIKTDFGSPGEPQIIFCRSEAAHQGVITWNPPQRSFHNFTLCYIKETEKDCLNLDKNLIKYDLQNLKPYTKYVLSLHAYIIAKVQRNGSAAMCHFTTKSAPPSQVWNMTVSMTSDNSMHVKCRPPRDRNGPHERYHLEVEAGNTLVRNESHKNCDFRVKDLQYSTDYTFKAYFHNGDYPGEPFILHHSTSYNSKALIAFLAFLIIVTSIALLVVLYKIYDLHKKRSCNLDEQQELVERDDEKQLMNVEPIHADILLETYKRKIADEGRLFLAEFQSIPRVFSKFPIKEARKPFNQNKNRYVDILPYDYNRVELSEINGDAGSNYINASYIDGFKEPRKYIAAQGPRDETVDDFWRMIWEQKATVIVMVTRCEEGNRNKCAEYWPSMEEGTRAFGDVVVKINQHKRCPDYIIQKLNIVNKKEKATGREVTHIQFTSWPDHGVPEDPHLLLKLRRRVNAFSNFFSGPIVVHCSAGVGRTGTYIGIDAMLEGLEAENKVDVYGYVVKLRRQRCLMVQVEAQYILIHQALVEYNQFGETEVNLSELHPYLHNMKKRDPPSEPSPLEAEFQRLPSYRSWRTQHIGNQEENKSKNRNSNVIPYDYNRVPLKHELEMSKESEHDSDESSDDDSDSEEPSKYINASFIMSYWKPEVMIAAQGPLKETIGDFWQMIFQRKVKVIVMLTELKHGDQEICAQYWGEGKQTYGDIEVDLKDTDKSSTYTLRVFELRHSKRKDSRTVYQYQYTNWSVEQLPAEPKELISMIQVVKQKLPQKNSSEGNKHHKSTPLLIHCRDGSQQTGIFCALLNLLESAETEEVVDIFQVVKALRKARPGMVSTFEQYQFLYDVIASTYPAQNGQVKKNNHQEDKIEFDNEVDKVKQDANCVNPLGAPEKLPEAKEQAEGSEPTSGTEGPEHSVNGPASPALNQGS
UniProt Q6UW02, sequence (Q6UW02 whole entry, one chain of several): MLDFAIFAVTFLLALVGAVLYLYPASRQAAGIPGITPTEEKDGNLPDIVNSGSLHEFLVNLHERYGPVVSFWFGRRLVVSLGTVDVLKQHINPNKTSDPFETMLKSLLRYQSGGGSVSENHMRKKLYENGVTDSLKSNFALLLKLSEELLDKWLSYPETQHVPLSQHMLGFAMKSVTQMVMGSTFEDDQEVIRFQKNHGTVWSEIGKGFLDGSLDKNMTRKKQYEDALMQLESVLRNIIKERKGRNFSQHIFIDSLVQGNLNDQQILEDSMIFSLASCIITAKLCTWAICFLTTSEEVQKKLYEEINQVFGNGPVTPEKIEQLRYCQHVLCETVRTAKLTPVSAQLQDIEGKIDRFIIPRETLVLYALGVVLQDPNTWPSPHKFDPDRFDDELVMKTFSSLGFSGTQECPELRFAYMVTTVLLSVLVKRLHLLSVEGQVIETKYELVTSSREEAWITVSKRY
UniProt Q96BT3, sequence (Q96BT3 whole entry, one chain of several): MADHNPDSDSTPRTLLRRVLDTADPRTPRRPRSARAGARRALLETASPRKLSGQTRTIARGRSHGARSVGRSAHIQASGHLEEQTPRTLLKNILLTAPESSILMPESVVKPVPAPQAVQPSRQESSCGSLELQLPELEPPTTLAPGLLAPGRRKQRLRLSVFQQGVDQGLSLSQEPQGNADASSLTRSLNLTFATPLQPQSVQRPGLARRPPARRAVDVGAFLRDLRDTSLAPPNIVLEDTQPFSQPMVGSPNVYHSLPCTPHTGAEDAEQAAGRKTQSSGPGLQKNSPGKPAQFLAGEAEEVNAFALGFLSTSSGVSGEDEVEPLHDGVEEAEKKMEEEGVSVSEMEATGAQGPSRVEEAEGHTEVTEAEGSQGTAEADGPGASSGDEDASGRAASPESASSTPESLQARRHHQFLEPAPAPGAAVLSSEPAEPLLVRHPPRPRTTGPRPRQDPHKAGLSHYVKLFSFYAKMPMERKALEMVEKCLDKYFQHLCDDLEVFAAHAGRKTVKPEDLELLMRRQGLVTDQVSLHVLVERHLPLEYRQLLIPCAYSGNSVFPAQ
UniProt Q96GD4, sequence (Q96GD4 whole entry, one chain of several): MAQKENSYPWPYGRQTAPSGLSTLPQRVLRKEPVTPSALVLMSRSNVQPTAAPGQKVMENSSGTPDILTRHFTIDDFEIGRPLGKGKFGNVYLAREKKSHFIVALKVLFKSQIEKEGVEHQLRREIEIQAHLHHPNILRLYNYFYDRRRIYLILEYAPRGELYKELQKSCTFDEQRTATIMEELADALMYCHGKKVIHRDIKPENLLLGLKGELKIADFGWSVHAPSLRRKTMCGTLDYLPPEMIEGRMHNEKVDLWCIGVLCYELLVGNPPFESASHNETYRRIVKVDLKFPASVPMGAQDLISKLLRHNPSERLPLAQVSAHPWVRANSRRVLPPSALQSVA

Target	NP40-soluble protein abundance (concentration: 1mM)	NP40-soluble protein abundance (concentration: 2mM)	NP40-soluble protein abundance (concentration: 4mM)	NP40-soluble protein abundance (concentration: 6mM)	NP40-soluble protein abundance (concentration: 8mM)	NP40-soluble protein abundance (concentration: 10mM)
NUDT21 (UniProt O43809)	1.95 ± 0.11	2.06 ± 0.064	2.18 ± 0.1	2.25 ± 0.052	2.31 ± 0.1	2.213 ± 0.019
PSMD12 (UniProt O00232)	0.938 ± 0.063	0.894 ± 0.035	0.863 ± 0.015	0.843 ± 0.025	0.898 ± 0.031	0.885 ± 0.035
E9PHG5|Q6UW02 (UniProt Q6UW02)	1.11 ± 0.13	1.02 ± 0.16	1.04 ± 0.13	1.02 ± 0.17	1.02 ± 0.1	0.993 ± 0.086
H7C5U8|Q9P0M9 (UniProt Q9P0M9)	1.12 ± 0.16	0.995 ± 0.22	0.923 ± 0.19	0.944 ± 0.29	0.902 ± 0.19	0.894 ± 0.24
G3V0I5|P49821|P49821-2 (UniProt P49821)	0.986 ± 0.025	0.96 ± 0.02	0.944 ± 0.033	0.94 ± 0.056	0.962 ± 0.052	0.953 ± 0.046
G5E9V5|G5E9W7|P82650 (UniProt P82650)	1.01 ± 0.046	0.938 ± 0.079	0.892 ± 0.083	0.907 ± 0.18	0.88 ± 0.11	0.867 ± 0.1
E7EX59|E9PDR0|P05166|P05166-2|E7EUY3 (UniProt P05166)	0.992 ± 0.049	0.971 ± 0.02	0.968 ± 0.012	0.973 ± 0.046	0.998 ± 0.033	0.979 ± 0.03
H3BUX2|J3KNF8|O43169 (UniProt O43169)	0.964 ± 0.19	0.854 ± 0.08	0.877 ± 0.06	0.865 ± 0.077	0.815 ± 0.059	0.781 ± 0.084
J3KP06|Q8WWI1|Q8WWI1-2|Q8WWI1-3|Q8WWI1-4 (UniProt Q8WWI1)	1.31 ± 0.026	1.41 ± 0.07	1.57 ± 0.067	1.65 ± 0.07	1.77 ± 0.057	1.96 ± 0.042
K7ENL9|Q96DM3 (UniProt Q96DM3)	1.04 ± 0.097	0.984 ± 0.027	1.02 ± 0.029	1.02 ± 0.058	1.02 ± 0.061	0.985 ± 0.03
UniProt O14776|O14776-2	0.972 ± 0.011	0.9735 ± 0.0036	0.959 ± 0.024	1.03 ± 0.021	1.01 ± 0.024	1.02 ± 0.013
A0A0C4DGS0|P56556 (UniProt P56556)	0.969 ± 0.066	0.922 ± 0.055	0.901 ± 0.046	0.875 ± 0.066	0.926 ± 0.053	0.909 ± 0.031
F8W060|Q9BZF1 (UniProt Q9BZF1)	0.936 ± 0.018	0.933 ± 0.035	0.939 ± 0.018	0.927 ± 0.046	0.964 ± 0.013	0.959 ± 0.045
D0EV57|P01889|P10321|P13746-2|P16188|P30493|P30499|P30504|P30505|P30508|P30685|Q29865|Q29963|Q5SRN5|Q6DU44|Q8MH48|A0A140T912|E9PIB1|O19617|Q29940|Q29718 (UniProt Q29718+Q29940+E9PIB1+Q8MH48+Q6DU44+Q5SRN5+D0EV57+P01889+P10321+P30505+P13746+P30499+P16188+P30493+Q29865+P30504+P30508+P30685+O19617+Q29963)	0.961 ± 0.026	0.9786 ± 0.0089	0.9485 ± 0.0059	0.977 ± 0.013	0.949 ± 0.022	0.96 ± 0.015
H3BTR4|Q96BT3 (UniProt Q96BT3)	1.32 ± 0.023	1.41 ± 0.13	1.52 ± 0.21	1.72 ± 0.23	1.68 ± 0.17	1.87 ± 0.17
K7ELH7|K7ENE2|Q8IVV7 (UniProt Q8IVV7)	1.04 ± 0.13	0.979 ± 0.11	1 ± 0.032	0.867 ± 0.075	0.931 ± 0.094	0.92918 ± 9.2e-06
I3L2M1|J3KNL2|Q8WYJ6 (UniProt Q8WYJ6)	0.941 ± 0.031	0.945 ± 0.017	0.948 ± 0.022	0.928 ± 0.033	0.932 ± 0.04	0.941 ± 0.033
A0A0A0MT22|M9MML4|P08575|P08575-2|X6R433 (UniProt P08575)	0.946 ± 0.026	0.9679 ± 0.0084	0.9321 ± 0.0056	0.967 ± 0.014	0.918 ± 0.018	0.943 ± 0.036
F5GWN5|O00750 (UniProt O00750)	0.994 ± 0.022	1.03 ± 0.025	1.05 ± 0.013	1.02 ± 0.039	1.03 ± 0.028	1.03 ± 0.051
UniProt E9PSI1	0.9713 ± 0.0047	0.986 ± 0.015	0.981 ± 0.015	0.939 ± 0.037	0.958 ± 0.044	0.96 ± 0.04
E9PEB9|Q03001|Q03001-3 (UniProt Q03001)	0.92 ± 0.1	0.924 ± 0.041	0.942 ± 0.081	0.959 ± 0.15	0.899 ± 0.09	0.968 ± 0.056
E9PDF6|O43795 (UniProt O43795)	2.78 ± 0.047	2.71 ± 0.065	2.65 ± 0.15	2.65 ± 0.21	2.82 ± 0.17	2.67 ± 0.12
M0QZM1|M0R019|P52272|P52272-2 (UniProt P52272)	0.988 ± 0.037	0.999 ± 0.016	1.01 ± 0.032	1.07 ± 0.014	1.04 ± 0.019	1.06 ± 0.024
J3KTD6|Q96GD4|Q96GD4-5 (UniProt Q96GD4)	1.37 ± 0.16	1.47 ± 0.18	1.6 ± 0.16	1.58 ± 0.25	1.71 ± 0.032	1.76 ± 0.072
F8W9X7|Q567U6 (UniProt Q567U6)	0.974 ± 0.012	0.962 ± 0.017	0.959 ± 0.024	0.935 ± 0.015	0.951 ± 0.016	0.943 ± 0.028
MAN2B1 (UniProt O00754)	0.94 ± 0.027	0.948 ± 0.017	0.957 ± 0.023	0.887 ± 0.057	0.917 ± 0.038	0.93 ± 0.018
SLC25A20 (UniProt O43772)	0.918 ± 0.088	0.945 ± 0.037	0.943 ± 0.012	0.822 ± 0.099	0.884 ± 0.028	0.974 ± 0.0095
F6S7C4|Q8NEM7|Q8NEM7-2|Q8NEM7-3|R4GND2 (UniProt Q8NEM7)	1.09 ± 0.12	1.15 ± 0.1	1.14 ± 0.093	1.12 ± 0.13	1.16 ± 0.093	1.2 ± 0.11
URB1 (UniProt O60287)	1.29 ± 0.067	1.41 ± 0.043	1.65 ± 0.057	1.7 ± 0.12	1.94 ± 0.12	2.15 ± 0.084
SETD1A (UniProt O15047)	0.962 ± 0.038	0.97 ± 0.018	0.979 ± 0.022	0.997 ± 0.044	0.969 ± 0.049	0.997 ± 0.046
